Source: PubChem
Mtb MenB inh: M. tuberculosis MenB inhibitors, primary screen, biochemical, absorbance. AID 540299, 2011. 1,4-dihydroxy-2-naphthoyl-CoA synthase (Mycobacterium tuberculosis (strain ATCC 25618 / …. 0.43% of 100,000 active. inhibition, % (concentration not given with the values). MenB enzyme assay, absorbance read-out; in the data active = inhibition above about 21%, passing the limit was not always enough
Mtb MbtI inh: MbtI salicylate synthase inhibitors, primary screen, biochemical, fluorescence intensity; P9WFX0; inhibition, % (test concentration not listed); purified MbtI enzyme, fluorescence intensity read-out; 0.89% of 100,000 active; in the data active = inhibition mostly above about 56%, no sharp cut-off; inactive = mostly below about 77%
Polio RdRp inh: poliovirus RdRp elongation inhibitors, primary screen, biochemical, fluorescence polarization, total intensity; Genome polyprotein (Poliovirus type 1 (strain Mahoney)), P03300; poliovirus polymerase elongation; active compounds read low; % elongation, % (compound at 16.7 µg/mL); 0.66% of 150,000 active; in the data active = % elongation below about 90%
Target sequence (P03300 1749-2209 limits assumed): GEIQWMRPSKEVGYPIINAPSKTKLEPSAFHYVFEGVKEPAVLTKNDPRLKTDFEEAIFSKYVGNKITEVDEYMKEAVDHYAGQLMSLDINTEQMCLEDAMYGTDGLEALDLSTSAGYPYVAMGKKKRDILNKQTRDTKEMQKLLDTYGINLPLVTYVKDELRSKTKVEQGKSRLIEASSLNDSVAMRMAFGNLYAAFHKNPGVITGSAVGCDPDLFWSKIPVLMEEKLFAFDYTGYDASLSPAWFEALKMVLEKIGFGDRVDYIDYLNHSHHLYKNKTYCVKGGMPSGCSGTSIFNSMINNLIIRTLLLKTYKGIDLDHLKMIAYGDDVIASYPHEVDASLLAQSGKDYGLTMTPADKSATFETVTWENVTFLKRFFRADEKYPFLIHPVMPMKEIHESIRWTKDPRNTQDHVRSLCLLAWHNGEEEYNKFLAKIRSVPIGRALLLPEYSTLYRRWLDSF
Large screens that a line does not name were inactive. Sampled rows, rich in hits. Any-hit rate of the full collection: about 1.5%.

O=C(COc1ccc(Cl)cc1)Nc1sc2c(c1C(=O)Nc1cccc(Cl)c1)CCCC2	Polio RdRp inh 81 (no result: Mtb MenB inh, Mtb MbtI inh)
Nc1cccc(Cl)c1O	Mtb MbtI inh 57.0
CC(C)N(C(=O)Nc1ccccc1F)c1ccccc1	none
CC1CC(C)CN(C(=O)CNC(=O)c2ccc(F)cc2)C1 (stereo unspecified)	none
COc1ccccc1NC(=O)c1c(NCc2sccc2C)sc2c1CCCCC2	none (no result: Mtb MenB inh, Mtb MbtI inh)
CC(C)CNC(=O)c1cnn2c(C(F)F)cc(-c3ccccc3)nc12	none
Cc1ccc(Cn2c(=O)c3ccccc3n3c(SCc4cc(=O)n5ccsc5n4)nnc23)cc1	none
Cc1ccccc1NC(=O)c1sc2nc3c(cc2c1N)CN(Cc1ccccc1)CC3	none (no result: Mtb MenB inh, Mtb MbtI inh)
Cc1ccc(-c2csc(-n3sc4ccccc4c3=O)n2)cc1	Mtb MbtI inh 86.8 (no result: Mtb MenB inh)
Cc1cc2c(cc1C)C(=O)C(N1CCOCC1)=C(c1ccccc1)C2=O	Mtb MbtI inh 54
O=C(NC1CCCCC1)Sc1ccc(Cl)cc1	Mtb MbtI inh 76
CCS(=O)(=O)Nc1ccc(C(=O)Nc2ccc3c(c2)OCCO3)cc1	none
S=c1nc(Cc2cccs2)[nH]c2ccccc12	none
S=c1[nH]nc(-c2ccccc2Cl)o1	none (no result: Mtb MenB inh, Polio RdRp inh)
CC(SCC(=O)Nc1ccc(F)cc1)C(=O)O (stereo unspecified)	none
Clc1ccc(SCc2nnc(-c3ccc(Cl)cc3)o2)cc1	none
C/C(O)=C\c1sc2ccccc2[n+]1C	none
CCOC(=O)c1sc(NC(=O)c2cc(C(C)C)on2)c(C(=O)OCC)c1C	none
Fc1ccc(-c2cn3c(-c4ccccc4)c(-c4ccccc4)nc3[nH]2)cc1	none (no result: Mtb MbtI inh)
CC(=O)N/C(N)=N\c1nc(C)c2ccc(C)cc2n1	none
COc1ccc(NC(=S)Nc2ccc(S(=O)(=O)N3CCOCC3)cc2)cn1	none
O=S(N=C(c1ccccc1)c1ccccc1)c1ccccc1 (stereo unspecified)	Mtb MbtI inh 68.2
C=Cc1ccc2c(ccn2C(C)=O)c1	none
Brc1ccc(-c2nnc(C34CC5CC(CC(C5)C3)C4)o2)cc1	none
Cc1ccc(N2C(=O)CC(NCc3ccc(S(N)(=O)=O)cc3)C2=O)cc1Cl (stereo unspecified)	none
O=c1c2ccccc2[nH]c(=S)n1C1CCCC1	none
O=S1OCC(COc2cccc3ccccc23)O1 (stereo unspecified)	Polio RdRp inh 76 (no result: Mtb MbtI inh)
c1ccc(CCNc2nc3ccccc3n3cnnc23)cc1	none
CC1(NC(=O)Cc2n[nH]c(=O)c3ccccc23)CCS(=O)(=O)C1 (stereo unspecified)	none
S=c1[nH]nc(-c2ccncc2)n1-c1ccc2c(c1)OCO2	Mtb MbtI inh 62.3
Cc1cc(C(=S)NC(=O)c2ccccc2)c(C)n1C	Mtb MbtI inh 65.3
COc1ccc(-c2nnc(SCC(=O)N(C)C)n2C2CCCCC2C)cc1 (stereo unspecified)	none
CCn1c(C)nc2cc(OC)ccc21	none (no result: Mtb MenB inh)
OCc1nc2ccccc2n1Cc1ccccc1Cl	none
C=CCn1c(C(NC(=O)c2ccc(Cl)cc2Cl)C(C)C)n[nH]c1=S (stereo unspecified)	none
C/C(=N\NC(=O)COc1cccc(C)c1)c1ccco1	none
COc1cc(CN2CCc3nc(N4CCN(c5ccccn5)CC4)ncc3C2)cc(OC)c1OC	none (no result: Mtb MenB inh, Mtb MbtI inh)
CC(=O)c1ccc(NC(=O)CSc2ccc3nc(-c4ccccc4)cn3n2)cc1	none (no result: Mtb MenB inh, Mtb MbtI inh)
FC(F)(F)c1cccc(NC(=S)N2CCCC2)c1	none
CC(Oc1ccccc1)C(=O)Nc1ccc(Cl)cc1 (stereo unspecified)	none (no result: Mtb MbtI inh)
S=C(NCCCn1ccnc1)Nc1ccccc1	Polio RdRp inh 23.0
CCOC(=O)c1sc(S(C)=O)c2c1CCc1conc1-2 (stereo unspecified)	none
CC(C)(C)c1ccc(-c2noc(-c3ccccc3)n2)cc1	none
CCn1c(=O)c2ccccc2c2c(O)nc(-c3ccccc3)n21	none
O=C(NC(=S)c1ccccc1)C1CC1	Mtb MbtI inh 74
CC1=C(C(=O)NN)Sc2ccccc2N1	none
S=c1nc(-c2cccs2)cn[nH]1	Mtb MbtI inh 73.8
N=C(N)c1cccc(NC(=O)Nc2cccc(C(=N)N)c2)c1	Polio RdRp inh 88.0 (no result: Mtb MbtI inh)
O=C1NC(=O)C(=C/C=C/c2ccccc2)C(=O)N1	Mtb MbtI inh 77.6
O=c1oc2c(o1)=C(c1ccccc1)S(=O)(=O)C=2c1ccccc1	Mtb MbtI inh 58.0
O=C(Sc1nc2ccccc2o1)c1ccccc1	Mtb MbtI inh 95.2
N#Cc1c(NCSCc2ccccc2)sc2c1CCCCC2	Polio RdRp inh 69.0 (no result: Mtb MbtI inh)
Cc1ccccc1Cn1c(C)c(CNC2CCCC2)c(C(=O)O)c1C	none
COc1cccc(OCC2COS(=O)O2)c1 (stereo unspecified)	Polio RdRp inh 85
Nc1cc2ccccc2cc1C(=O)O	Polio RdRp inh 52
CCOC(=O)NC(=O)Cn1c(=O)cnc2ccccc21	none
CCOC(=O)c1sc(NC(=O)C2c3ccccc3Oc3ccccc32)c(C#N)c1C	Polio RdRp inh 76.0 (no result: Mtb MenB inh, Mtb MbtI inh)
Cc1ccc(C)c(C(=O)/C=C/C(=O)O)c1	Mtb MenB inh 67.0 (no result: Mtb MbtI inh)
O/N=C1/CCCc2nn(-c3ccccc3)nc21	Polio RdRp inh 62 (no result: Mtb MbtI inh)
CCC1CN(Cc2ccccc2)CCC1=O (stereo unspecified)	none
CC(C)n1c2ccccc2c2n[nH]c(=S)nc21	none
O=C(CN1CCN(Cc2ccccc2)CC1)NCc1ccco1	none
O=C1c2ccccc2C(=O)N1Cc1ccccc1	none (no result: Mtb MenB inh, Polio RdRp inh)
CCC(=O)N(c1n[nH]c(=S)s1)C1CC1	Mtb MbtI inh 90.8 (no result: Polio RdRp inh)
Cc1ccc(NC(=O)CC(=O)O)cc1	none
CN1C(=O)Cc2ccccc2C1=O	Polio RdRp inh 38.0
Cc1cc2nc(NCC3COc4ccccc4O3)c3ccccc3n2n1 (stereo unspecified)	none (no result: Polio RdRp inh)
CC(C)Cc1cc(C(=O)O)nc(=O)[nH]1	Mtb MenB inh 37.7
CCCCN1CC(O)=C(c2ccccc2)C1=N	none
O=C(Nc1cccc(Cl)c1)c1c(NC(=O)C(F)(F)F)sc2c1CCCC2	Polio RdRp inh 79 (no result: Mtb MenB inh, Mtb MbtI inh)
FC(F)(F)c1cc(-c2cccs2)n[nH]1	none
COc1ccc(NC(=O)C(NC(=O)c2ccccc2)C(C)C)cn1 (stereo unspecified)	none
CCCCn1c(SCC(=O)NCc2cccs2)nnc1C(CC)N(C)C (stereo unspecified)	none
Cn1c(C(C(=O)NCC2CCCO2)N(Cc2ccc(F)cc2)C(=O)Cn2nnc3ccccc32)nc2ccccc21 (stereo unspecified)	none
COc1ccc(S(=O)(=O)Nc2ccc(O)c(Sc3ncn[nH]3)c2)cc1	none
NC(=S)Nc1ccccc1OC(F)(F)F	none
COc1cc(CNCc2cccnc2)ccc1OCC(N)=O	none (no result: Mtb MbtI inh)
O=C(CC1SC(=O)NC1=O)Nc1ccccc1NC(=O)CC1SC(=O)NC1=O (stereo unspecified)	none
O=C1CSc2nnc(-c3ccccc3)n21	Polio RdRp inh 54.0
CC1O[C@@H](OC2/C=C/C=C/C=C/C=C/C[C@@H](C)OC(=O)/C=C/[C@H]3O[C@@H]3C[C@H](O)C[C@]3(O)C[C@H](O)[C@@H](C(=O)O)[C@H](C2)O3)C(O)C(N)[C@@H]1O (stereo partly specified)	none
O=C(COC(=O)c1cc2c(s1)CCC2)c1ccc(Br)s1	none
C=CCn1c(C(C)Oc2ccc(Cl)cc2)n[nH]c1=S (stereo unspecified)	Mtb MbtI inh 65.2
Oc1ccccc1C1OCC(C2CC=CCC2)CO1 (stereo unspecified)	Mtb MenB inh 36
Cc1cc(-n2sc3ccccc3c2=O)c2ccccc2n1	none
N#Cc1ccc(OCC(=O)c2ccc3c(c2)OCO3)cc1	none
CCc1nc2nc(C)cc(NCCc3ccccc3)n2n1	none
COc1cc(C)c(N)cc1OC	none (no result: Mtb MenB inh)
CC1(C)CCC2=C(O1)c1ccccc1C(=O)C2=O	Polio RdRp inh 89.0
